In general, inhibition refers to the relative decrease from the control value, in per cent.

“And” between values parts separate entries of the source, which are not always exact repeats. Equal entries are not always repeated. Among all 190,000 compounds or so, about 6,900 (3.6%) were called active. Cut-off read from the data, not from the text of the source: active = inhibition above about 50%; inactive = the rest. The entries come from a sample that favours actives as a whole. Some compounds were tested as several samples or in several runs, with calls that do not always agree.

Huntingtin (Homo sapiens), sequence (P42858 whole entry, looked up, stated change not applied): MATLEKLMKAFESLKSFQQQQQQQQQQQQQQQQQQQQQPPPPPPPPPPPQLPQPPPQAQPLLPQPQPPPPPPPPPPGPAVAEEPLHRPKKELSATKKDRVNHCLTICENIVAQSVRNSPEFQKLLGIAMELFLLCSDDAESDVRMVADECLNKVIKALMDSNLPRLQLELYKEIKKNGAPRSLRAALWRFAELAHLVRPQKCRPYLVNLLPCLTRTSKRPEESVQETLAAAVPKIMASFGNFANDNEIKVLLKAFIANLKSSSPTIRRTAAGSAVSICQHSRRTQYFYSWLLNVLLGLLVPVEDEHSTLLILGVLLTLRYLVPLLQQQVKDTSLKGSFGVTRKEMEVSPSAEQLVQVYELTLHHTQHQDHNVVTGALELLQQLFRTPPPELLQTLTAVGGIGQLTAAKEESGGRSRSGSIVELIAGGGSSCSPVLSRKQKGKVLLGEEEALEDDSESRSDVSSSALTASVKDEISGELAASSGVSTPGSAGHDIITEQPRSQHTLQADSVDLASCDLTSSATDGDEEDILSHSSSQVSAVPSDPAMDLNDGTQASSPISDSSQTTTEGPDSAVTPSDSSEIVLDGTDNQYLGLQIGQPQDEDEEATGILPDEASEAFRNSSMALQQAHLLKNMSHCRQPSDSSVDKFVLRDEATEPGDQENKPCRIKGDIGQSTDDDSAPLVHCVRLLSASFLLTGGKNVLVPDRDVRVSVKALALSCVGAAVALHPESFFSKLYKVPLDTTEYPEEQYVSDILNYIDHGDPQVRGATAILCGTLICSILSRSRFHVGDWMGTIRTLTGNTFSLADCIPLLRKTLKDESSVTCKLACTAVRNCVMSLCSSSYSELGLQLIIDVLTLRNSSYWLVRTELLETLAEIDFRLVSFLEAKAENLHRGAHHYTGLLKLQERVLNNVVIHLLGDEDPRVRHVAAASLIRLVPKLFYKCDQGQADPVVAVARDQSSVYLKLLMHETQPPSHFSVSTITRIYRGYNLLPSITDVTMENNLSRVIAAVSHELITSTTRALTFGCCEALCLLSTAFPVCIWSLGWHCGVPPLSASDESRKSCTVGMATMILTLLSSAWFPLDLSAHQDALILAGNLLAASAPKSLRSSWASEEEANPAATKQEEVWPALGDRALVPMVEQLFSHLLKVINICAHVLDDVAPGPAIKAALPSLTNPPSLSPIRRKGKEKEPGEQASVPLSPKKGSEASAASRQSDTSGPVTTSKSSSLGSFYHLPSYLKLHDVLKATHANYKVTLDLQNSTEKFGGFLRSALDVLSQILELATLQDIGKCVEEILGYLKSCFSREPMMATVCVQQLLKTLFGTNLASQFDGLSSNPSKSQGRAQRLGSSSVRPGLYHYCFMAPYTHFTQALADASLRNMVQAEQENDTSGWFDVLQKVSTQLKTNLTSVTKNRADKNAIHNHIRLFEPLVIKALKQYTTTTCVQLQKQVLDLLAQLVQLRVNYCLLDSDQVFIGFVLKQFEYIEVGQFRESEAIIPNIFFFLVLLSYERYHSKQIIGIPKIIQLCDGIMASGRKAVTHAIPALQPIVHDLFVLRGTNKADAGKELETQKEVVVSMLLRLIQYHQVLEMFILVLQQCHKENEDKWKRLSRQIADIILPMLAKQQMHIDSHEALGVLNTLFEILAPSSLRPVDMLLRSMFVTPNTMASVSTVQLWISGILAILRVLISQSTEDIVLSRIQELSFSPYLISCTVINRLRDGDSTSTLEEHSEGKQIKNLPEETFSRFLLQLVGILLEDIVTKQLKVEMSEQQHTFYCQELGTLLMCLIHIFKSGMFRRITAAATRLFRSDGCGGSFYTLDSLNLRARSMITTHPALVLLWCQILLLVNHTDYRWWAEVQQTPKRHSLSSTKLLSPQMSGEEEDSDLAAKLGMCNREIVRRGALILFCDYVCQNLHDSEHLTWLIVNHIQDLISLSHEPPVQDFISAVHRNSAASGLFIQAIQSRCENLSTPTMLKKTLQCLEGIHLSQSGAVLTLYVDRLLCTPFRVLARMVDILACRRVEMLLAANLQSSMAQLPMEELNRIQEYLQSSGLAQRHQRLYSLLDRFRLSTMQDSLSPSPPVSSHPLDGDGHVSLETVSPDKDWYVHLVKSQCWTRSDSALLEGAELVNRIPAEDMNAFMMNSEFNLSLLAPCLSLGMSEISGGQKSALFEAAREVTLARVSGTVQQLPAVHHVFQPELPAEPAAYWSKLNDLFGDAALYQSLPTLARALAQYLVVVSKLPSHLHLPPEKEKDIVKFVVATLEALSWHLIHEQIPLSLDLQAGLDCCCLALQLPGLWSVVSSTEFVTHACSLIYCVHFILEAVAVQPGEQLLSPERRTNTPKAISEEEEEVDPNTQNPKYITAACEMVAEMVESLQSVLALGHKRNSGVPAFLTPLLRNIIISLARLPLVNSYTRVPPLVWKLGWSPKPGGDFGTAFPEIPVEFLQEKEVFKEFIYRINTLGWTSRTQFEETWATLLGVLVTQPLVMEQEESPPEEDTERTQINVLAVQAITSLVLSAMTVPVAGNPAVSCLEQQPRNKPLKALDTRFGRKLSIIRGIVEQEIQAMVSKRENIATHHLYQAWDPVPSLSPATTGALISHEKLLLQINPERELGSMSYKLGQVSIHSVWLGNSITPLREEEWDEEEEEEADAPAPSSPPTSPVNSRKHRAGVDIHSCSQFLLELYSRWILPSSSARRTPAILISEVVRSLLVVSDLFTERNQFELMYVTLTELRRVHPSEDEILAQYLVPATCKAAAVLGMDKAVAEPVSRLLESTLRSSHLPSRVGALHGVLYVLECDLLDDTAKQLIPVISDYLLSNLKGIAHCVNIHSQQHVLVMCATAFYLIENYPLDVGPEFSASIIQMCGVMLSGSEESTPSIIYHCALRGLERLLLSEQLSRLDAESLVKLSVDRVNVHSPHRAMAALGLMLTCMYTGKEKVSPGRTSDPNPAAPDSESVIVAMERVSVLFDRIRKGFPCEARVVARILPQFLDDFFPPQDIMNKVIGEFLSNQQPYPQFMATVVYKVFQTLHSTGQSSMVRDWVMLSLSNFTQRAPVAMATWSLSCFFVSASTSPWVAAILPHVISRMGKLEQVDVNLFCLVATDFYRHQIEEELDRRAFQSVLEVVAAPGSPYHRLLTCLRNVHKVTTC

The assay has as its target Huntingtin (Homo sapiens) (UniProt P42858). In words: mutant huntingtin-calmodulin interaction inhibitors – biochemical, AlphaScreen, primary screen (AID 1671202).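 Note: 0% = both proteins with DMSO and 100% = one protein alone.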 The note with it: AlphaScreen His-mHTT/GST-CaM binding, luminescence; at 15 µM, stronger effect = higher value. Background: Bead proximity is the source of the signal in Alpha formats.
On to `CC1(C)CC(=O)C2=C(C1)Nc1ccccc1NC2c1ccc(Br)cc1` (stereo not given), for which the inhibition is 3.9% (inactive). As for `O=C1CC[C@H](O)CCN1[C@H](CSc1ccc(Br)cc1)Cc1ccccc1`, the figure is 24.2% (inactive). Turning to `Cc1ccc2c(c1)C(=O)NC1(CCN(C(=O)C3CCC3)CC1)N2`, the inhibition was 3.5% (inactive).

Take `CCCCS(=O)(=O)N1CC=C(c2cn(CC)c3ncccc23)CC1`: the inhibition was 8.9% (inactive). In the case of `CC1CC(=O)N(c2ccc(NC3CCCC(C)C3C)c([N+](=O)[O-])c2)C1=O` (stereo not given) it was 51% (active).

Take `c1ccc(-n2ncc(-c3nn[nH]n3)n2)cc1`: the inhibition was 59% (active) and -6.45% (inactive). As for `CCCn1cnnc1C1CCCCN1C(=O)c1ccncc1` (stereo not given), the figure is -3.5% (inactive).

Take `CC(C)n1c(C2CCN(S(=O)(=O)Cc3ccc(F)cc3Cl)C2)nc2ccncc21` (stereo not given): the inhibition was 9.49% (inactive). As for `CC1CC(C)CN(S(=O)(=O)c2ccc(C(=O)Nc3nc(-c4ccccn4)cs3)cc2)C1` (stereo not given), the figure is 17% (inactive); as for `COc1ccc(C(=O)C=Cc2ccc(C)cc2)c(OC(=O)c2ccco2)c1`, 17% (inactive); as for `NC(N)=Nc1nc(-c2ccccc2)c2cc(Cl)ccc2n1`, 100% (active).

With `COC1=C(N2CCOCC2)C(=O)c2ccccc2C1=O`, the inhibition was -2.9% (inactive). In the case of `O=C(CN1C(=O)CCC1=O)N1CCC(Oc2nc3ccc(F)cc3s2)CC1` it was -3.4% (inactive). Consider `Cc1onc(-c2ccccc2)c1C(=O)Nc1ccc(S(N)(=O)=O)cc1`, for which the inhibition was -0.8% (inactive). In the case of `COc1ccc(/C=C2\C(=O)Nc3ccc(F)cc32)cc1OC` it was 40% (inactive); in that of `Cc1ccc2[nH]cc(CCN3CC(C(=O)Nc4ccc(Br)cc4)CC3=O)c2c1` (stereo not given), 53.5% (active). In the case of `COc1ccc(CC(=O)Nc2c3c(nc4c2CCC4)CCCC3)cc1OC` it was 2% (inactive). Turning to `Cc1cccc(C(=O)N2CCc3c(c(-c4nc(Cc5ccccc5)no4)nn3C)C2)c1`, the inhibition is 7.62% (inactive). For `COc1ccc(CNC(=O)CC2CCN(C(=O)c3[nH]c(C)c(C)c3C)CC2)cc1`, the inhibition is 11.4% (inactive).

As for `Brc1ccc(CSc2cccc3cccnc23)cc1`, the inhibition is 54% (active). As for `Brc1ccc(Nc2nc(-c3ccc4c(c3)OCO4)cs2)nc1`, the figure is -1.1% (inactive); as for `Cc1cccc(CNC(=O)c2cc(C(C)C)n3nccc3n2)c1`, -134% (inactive). `CC(C)N1C(=O)C(C)N(C(=O)NCc2ccc(F)cc2)c2cccnc21` (stereo not given): the inhibition was 10.9% (inactive).

As to `CNC(=O)N1CCCC(c2cccc(C(=O)NCc3ccccc3C(F)(F)F)c2)C1` (stereo not given), the inhibition was -2.02% (inactive). As for `CC(C)OCCCNC(=O)CN1C(=O)/C(=C/c2cccc(Cl)c2)Sc2ccccc21`, the figure is 9% (inactive); as for `O=C(/C=C/c1ccco1)Nc1c2c(nn1-c1ccc(Cl)cc1)CSC2`, 98% (active).

With `CCOC(CNC(=O)c1ccc2c(c1)nc(C)n2-c1cc(Cl)ccc1OC)OCC`, the inhibition is 52% (active). For the compound `CSc1cccc(NC(=O)c2ncn[nH]2)c1`, the inhibition is 0.6% (inactive).

Regarding `Cc1cc(C)c(Cc2c(C)nc3c(C(=O)NC4CCCC4)cnn3c2C)c(C)c1`, the inhibition is -6% (inactive). In the case of `CC1(C)CC(=O)C2=C(C1)c1c(ccc3ncccc13)NC2c1ccc(O)cc1` (stereo not given) it was 2% (inactive); in that of `CCCCC[C@H](C)N1C[C@@H](COCc2ccccc2)Oc2cc(N3CCC[C@@H]3CO)ccc2S1(=O)=O`, 3.5% (inactive); in that of `CCCNc1cc(N2CCCC(CCC(=O)N3CCN(CCC)CC3)C2)ncn1` (stereo not given), 5.87% (inactive).

Consider `O=C(O)CCCCCNS(=O)(=O)c1cccc(C(F)(F)F)c1`, for which the inhibition is -2% (inactive). As for `CC(C)(C)c1ccc(C(=O)Nc2nc3ccc(S(C)(=O)=O)cc3s2)cc1`, the figure is -2% (inactive); as for `C[C@H]1CCC(=O)N([C@H](CSc2ccccc2)Cc2ccccc2)CC1`, -8.3% (inactive).

Regarding `O=C(C1COc2ccccc2O1)N1CC(c2nc(-c3cccc(C(F)(F)F)c3)no2)C1` (stereo not given), the inhibition was 88.9% (active). As for `COc1ccc(-n2c3c(cc(C(=O)N4CCOCC4)c2=O)C(=O)CC(C)(C)C3)cc1`, the figure is -1% (inactive). In the case of `CC1=C(C(=O)Nc2ccc(C)cc2)C(c2cccc([N+](=O)[O-])c2)n2ncnc2N1` (stereo not given) it was 7% (inactive); in that of `CCn1cc2c3c(cccc31)CN(C(=O)Nc1cc(C)ccc1OC)CC2`, 60.9% (active). In the case of `Cc1ccc(NC(=O)C2CC(=O)N(CCc3c[nH]c4ccc(Cl)cc34)C2)c(C)c1` (stereo not given) it was 65% (active); in that of `COc1ccc2cc(-c3nnc(NC4CCCCC4)s3)c(=O)oc2c1`, -11% (inactive); in that of `Cc1ccccc1OCC(=O)Nc1nnc(C2CC(=O)N(c3ccccc3)C2)o1` (stereo not given), -0.23% (inactive). For the compound `COc1ccc(NC(=O)c2ccc(OC)c([N+](=O)[O-])c2)cc1Cl`, the inhibition was -0.1% (inactive). In the case of `O=C1C[C@@H]2c3c(cccc3CN1Cc1ccccc1)C[C@@H](O)[C@H]2O` it was 1.6% (inactive); in that of `O=c1[nH]c2ccc(S(=O)(=O)Nc3ccc(OC(F)(F)F)cc3)cc2o1`, 0% (inactive). Consider `Cc1cc(NN)nc(-c2ccccc2O)n1`, for which the inhibition is 53.5% (active). On to `Cc1ccc2[nH]c3c(c2c1)CCCC3O` (stereo not given), for which the inhibition is 19.3% (inactive).

For `CCOC(=O)N1CCC(c2nnc(Cc3ccc(OC)cc3)s2)CC1`, the inhibition was -8.5% (inactive).

With `O=C(Cc1cccnc1)N1CCCC(c2nc(-c3ccccc3)n[nH]2)C1` (stereo not given), the inhibition is -0.1% (inactive).

On to `O=C1c2ccccc2-c2onc3c(N4CCCC4)ccc1c23`, for which the inhibition is 64% (active).

In the case of `CCCN1CCN(c2ncnc3c2nc2n3CCCC2)CC1`, the inhibition is -1.5% (inactive). With `O=C(NCc1ccc2[nH]c3c(c2c1)CCCC3)C1CC1`, the inhibition is 7.3% (inactive). Take `CC1CCC2(CC1)NC(=O)N(CC(=O)NCc1ccco1)C2=O` (stereo not given): the inhibition is 1.16% (inactive). In the case of `O=C(c1cccs1)N1CCN(c2cc(-c3cccnc3)[nH]n2)CC1` it was -4.79% (inactive); in that of `Cc1ccccc1NC(NC(=O)c1cccc([N+](=O)[O-])c1)C(Cl)(Cl)Cl` (stereo not given), 48% (inactive); in that of `C1=C(N2CCOCC2)/C(=C/c2nc3ccccc3[nH]2)CC1`, 67.1% (active).

In the case of `COc1ccc(OCCCC(=O)Nc2ccccc2)cc1`, the inhibition is -9.6% (inactive). As for `COc1ccc(N2CCN(CC(O)COc3ccc(C(C)=O)cc3)CC2)cc1` (stereo not given), the figure is 3.7% (inactive); as for `CCc1cc(C(=O)Nc2ccccc2)no1`, -4.5% (inactive); as for `Cn1nccc1C(=O)N1CCCC(c2n[nH]c(C3CC3)n2)C1` (stereo not given), 5.54% (inactive).
